What all share (assay): DAPPL (digital affinity profiling via proximity ligation, sequencing); 10 mM Tris-HCl pH 7.5, 50 mM NaCl, 1 mM DTT, 4% glycerol, room temperature, 30 min; GST-TFs on glutathione beads, 16-mer random dsDNA library, 0.1% formaldehyde crosslink after washing; high values mean tight binding
The target of one assay is T1, FLI1 (Homo sapiens, UniProt Q01543 1-452).
T1 sequence: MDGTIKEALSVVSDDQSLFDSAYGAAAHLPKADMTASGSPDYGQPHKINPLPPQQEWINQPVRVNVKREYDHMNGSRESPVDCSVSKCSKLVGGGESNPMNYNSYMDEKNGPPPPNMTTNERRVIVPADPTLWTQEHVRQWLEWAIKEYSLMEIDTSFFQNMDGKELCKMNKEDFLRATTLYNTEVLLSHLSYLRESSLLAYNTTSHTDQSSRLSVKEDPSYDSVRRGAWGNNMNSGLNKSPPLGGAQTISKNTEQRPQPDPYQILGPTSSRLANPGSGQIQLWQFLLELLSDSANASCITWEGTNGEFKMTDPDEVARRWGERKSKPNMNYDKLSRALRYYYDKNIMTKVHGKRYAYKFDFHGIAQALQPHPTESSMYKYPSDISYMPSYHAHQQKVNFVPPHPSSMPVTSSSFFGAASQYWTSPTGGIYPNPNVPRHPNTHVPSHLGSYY
The conditions noted are these: protein: recombinant; tags: N-terminal GST; dsDNA, one strand shown. The method in brief: (§1)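 Sequencing on an Illumina NextSeq500 followed washing, crosslinking with 0.1% formaldehyde, proximity ligation (BsaI/T4 ligase, 1 h, 37 °C) and PCR amplification of pools that had been incubated for 30 min at room temperature with 200 nmole of a random double-stranded 16-mer DNA library in Tris/NaCl/DTT/glycerol buffer. Each pool held DNA-barcoded human transcription factors, expressed in yeast as GST fusions and captured on glutathione beads, plus a tag-only sample. Binding signal is a hexamer's read frequency for a factor divided by its frequency in the tag-only sample.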

The target of a further assay is T2, ELK1 (Homo sapiens, UniProt P19419 1-428).
T2 sequence: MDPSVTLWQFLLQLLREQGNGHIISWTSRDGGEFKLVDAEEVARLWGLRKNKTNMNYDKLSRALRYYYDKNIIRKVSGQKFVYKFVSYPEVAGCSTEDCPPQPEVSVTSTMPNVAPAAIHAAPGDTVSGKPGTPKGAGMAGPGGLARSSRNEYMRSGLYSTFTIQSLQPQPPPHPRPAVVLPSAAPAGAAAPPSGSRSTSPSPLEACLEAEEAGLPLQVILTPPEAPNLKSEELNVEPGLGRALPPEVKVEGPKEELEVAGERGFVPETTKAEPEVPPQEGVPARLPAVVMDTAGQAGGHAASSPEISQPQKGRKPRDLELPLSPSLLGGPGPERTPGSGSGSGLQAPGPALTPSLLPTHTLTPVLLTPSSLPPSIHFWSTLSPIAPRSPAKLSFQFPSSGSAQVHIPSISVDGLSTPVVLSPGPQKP
The settings on record: protein: recombinant; tags: N-terminal GST; dsDNA, one strand shown. In a few lines:
as §1

The target in another assay is T3, GABPA (Homo sapiens, UniProt Q06546 1-454).
T3 sequence: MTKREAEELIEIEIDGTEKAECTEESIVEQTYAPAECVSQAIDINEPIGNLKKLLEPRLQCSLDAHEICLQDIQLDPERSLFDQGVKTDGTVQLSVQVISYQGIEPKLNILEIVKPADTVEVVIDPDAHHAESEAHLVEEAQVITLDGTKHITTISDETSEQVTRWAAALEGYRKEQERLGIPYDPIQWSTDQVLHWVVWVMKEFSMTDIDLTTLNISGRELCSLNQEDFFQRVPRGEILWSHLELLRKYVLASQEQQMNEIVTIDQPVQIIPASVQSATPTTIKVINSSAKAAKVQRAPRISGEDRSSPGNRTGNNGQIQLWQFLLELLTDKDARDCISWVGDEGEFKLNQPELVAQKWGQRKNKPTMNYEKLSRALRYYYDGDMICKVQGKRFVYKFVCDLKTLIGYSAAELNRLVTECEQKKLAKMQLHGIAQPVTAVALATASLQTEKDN
The settings on record: protein: recombinant; tags: N-terminal GST; dsDNA, one strand shown. The method in brief: as §1

The target in another assay is T4, ERG (Homo sapiens, UniProt P11308 1-479).
T4 sequence: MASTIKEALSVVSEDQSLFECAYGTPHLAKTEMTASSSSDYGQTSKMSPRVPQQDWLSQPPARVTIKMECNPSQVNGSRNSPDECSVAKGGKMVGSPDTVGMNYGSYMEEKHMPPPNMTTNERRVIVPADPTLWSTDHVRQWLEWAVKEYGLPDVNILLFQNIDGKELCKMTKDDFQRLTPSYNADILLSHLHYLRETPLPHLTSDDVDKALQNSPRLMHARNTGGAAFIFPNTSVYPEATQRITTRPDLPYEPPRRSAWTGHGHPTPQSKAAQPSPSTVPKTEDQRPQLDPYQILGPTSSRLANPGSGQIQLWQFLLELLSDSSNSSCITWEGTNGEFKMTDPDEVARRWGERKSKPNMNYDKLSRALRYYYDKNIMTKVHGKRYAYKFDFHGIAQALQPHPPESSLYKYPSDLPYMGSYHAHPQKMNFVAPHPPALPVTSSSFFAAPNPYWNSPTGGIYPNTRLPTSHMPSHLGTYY
The conditions noted are these: protein: recombinant; tags: N-terminal GST; dsDNA, one strand shown. The method in brief: as §1

A further assay has as its target ELF1 (Homo sapiens, UniProt P32519 1-619). The settings on record: protein: recombinant; tags: N-terminal GST; dsDNA, one strand shown. The method in brief:
as §1

Another assay addresses T5, EHF (Homo sapiens, UniProt Q9NZC4 1-300).
T5 sequence: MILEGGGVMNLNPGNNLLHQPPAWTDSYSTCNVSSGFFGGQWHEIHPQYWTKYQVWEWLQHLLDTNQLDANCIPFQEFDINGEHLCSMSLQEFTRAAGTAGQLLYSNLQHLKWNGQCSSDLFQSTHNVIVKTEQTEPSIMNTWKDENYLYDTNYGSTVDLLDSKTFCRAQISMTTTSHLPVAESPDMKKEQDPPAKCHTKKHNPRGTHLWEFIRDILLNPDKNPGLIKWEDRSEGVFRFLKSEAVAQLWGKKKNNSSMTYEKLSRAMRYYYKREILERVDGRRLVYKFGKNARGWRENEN
The conditions noted are these: protein: recombinant; tags: N-terminal GST; dsDNA, one strand shown. In a few lines: as §1

The target of the next assay is SPI1 (Homo sapiens, UniProt P17947 1-270). The conditions noted are these: protein: recombinant; tags: N-terminal GST; dsDNA, one strand shown. The method in brief:
as §1

In the next assay the target is SPIB (Homo sapiens, UniProt Q01892 1-262). The conditions noted are these: protein: recombinant; tags: N-terminal GST; dsDNA, one strand shown. The method in brief:
as §1

A further assay deals with T6, ELK3 (Homo sapiens, UniProt P41970 1-407).
T6 sequence: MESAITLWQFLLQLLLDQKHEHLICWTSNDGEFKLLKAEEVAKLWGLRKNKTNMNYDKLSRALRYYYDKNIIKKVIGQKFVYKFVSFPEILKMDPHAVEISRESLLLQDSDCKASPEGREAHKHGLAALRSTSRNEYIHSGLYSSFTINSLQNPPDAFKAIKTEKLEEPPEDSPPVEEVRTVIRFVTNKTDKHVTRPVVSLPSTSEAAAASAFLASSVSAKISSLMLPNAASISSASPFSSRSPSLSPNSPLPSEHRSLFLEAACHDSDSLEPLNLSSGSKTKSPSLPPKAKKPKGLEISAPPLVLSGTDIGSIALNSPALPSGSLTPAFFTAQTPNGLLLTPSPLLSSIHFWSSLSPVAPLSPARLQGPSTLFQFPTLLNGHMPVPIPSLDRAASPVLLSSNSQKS
The settings on record: protein: recombinant; tags: N-terminal GST; dsDNA, one strand shown. In a few lines:
as §1

Another assay has as its target T7, FEV (Homo sapiens, UniProt Q99581 1-238).
T7 sequence: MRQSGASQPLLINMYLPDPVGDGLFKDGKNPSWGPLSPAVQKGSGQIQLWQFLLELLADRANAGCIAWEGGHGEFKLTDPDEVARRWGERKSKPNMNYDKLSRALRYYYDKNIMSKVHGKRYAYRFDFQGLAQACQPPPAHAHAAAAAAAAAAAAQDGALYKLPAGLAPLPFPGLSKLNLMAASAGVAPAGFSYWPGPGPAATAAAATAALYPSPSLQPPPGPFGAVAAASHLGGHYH
The settings on record: protein: recombinant; tags: N-terminal GST; dsDNA, one strand shown. The method in brief: as §1

The next assay concerns the target ETV5 (Homo sapiens, UniProt P41161 1-510). The conditions noted are these: protein: recombinant; tags: N-terminal GST; dsDNA, one strand shown. In a few lines: as §1
Another assay addresses HSF1 (Homo sapiens, UniProt Q00613 1-529). The settings on record: protein: recombinant; tags: N-terminal GST; chain copies: 3; dsDNA, one strand shown. The method in brief: as §1
The next assay concerns the target T8, SPIC (Homo sapiens, UniProt Q8N5J4 1-248).
T8 sequence: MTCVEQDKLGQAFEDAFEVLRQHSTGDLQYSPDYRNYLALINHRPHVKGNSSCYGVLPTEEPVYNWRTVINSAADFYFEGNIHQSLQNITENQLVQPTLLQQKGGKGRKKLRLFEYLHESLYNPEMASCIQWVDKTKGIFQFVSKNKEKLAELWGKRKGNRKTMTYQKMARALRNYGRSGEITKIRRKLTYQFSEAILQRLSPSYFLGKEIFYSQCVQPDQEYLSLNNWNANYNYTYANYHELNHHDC
The conditions noted are these: protein: recombinant; tags: N-terminal GST; dsDNA, one strand shown. In a few lines:
as §1

A further assay has as its target ELF4 (Homo sapiens, UniProt Q99607 1-663). The settings on record: protein: recombinant; tags: N-terminal GST; dsDNA, one strand shown. The method in brief:
as §1

The target in the next assay is T9, ELK4 (Homo sapiens, UniProt P28324-2 1-405).
T9 sequence: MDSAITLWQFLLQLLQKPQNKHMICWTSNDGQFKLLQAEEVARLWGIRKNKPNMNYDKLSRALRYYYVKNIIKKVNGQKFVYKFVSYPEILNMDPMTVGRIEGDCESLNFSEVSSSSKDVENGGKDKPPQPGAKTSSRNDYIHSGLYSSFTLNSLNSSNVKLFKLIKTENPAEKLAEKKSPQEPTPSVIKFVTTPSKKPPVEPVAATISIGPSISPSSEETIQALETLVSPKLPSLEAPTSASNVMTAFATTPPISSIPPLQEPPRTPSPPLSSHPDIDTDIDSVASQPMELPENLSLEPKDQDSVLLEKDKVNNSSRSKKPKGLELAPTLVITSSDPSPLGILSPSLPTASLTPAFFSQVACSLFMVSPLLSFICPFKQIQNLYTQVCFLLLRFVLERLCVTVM
The conditions noted are these: protein: recombinant; tags: N-terminal GST; dsDNA, one strand shown. In a few lines: as §1

In another assay the target is T10, ETV2 (Homo sapiens, UniProt O00321 1-342).
T10 sequence: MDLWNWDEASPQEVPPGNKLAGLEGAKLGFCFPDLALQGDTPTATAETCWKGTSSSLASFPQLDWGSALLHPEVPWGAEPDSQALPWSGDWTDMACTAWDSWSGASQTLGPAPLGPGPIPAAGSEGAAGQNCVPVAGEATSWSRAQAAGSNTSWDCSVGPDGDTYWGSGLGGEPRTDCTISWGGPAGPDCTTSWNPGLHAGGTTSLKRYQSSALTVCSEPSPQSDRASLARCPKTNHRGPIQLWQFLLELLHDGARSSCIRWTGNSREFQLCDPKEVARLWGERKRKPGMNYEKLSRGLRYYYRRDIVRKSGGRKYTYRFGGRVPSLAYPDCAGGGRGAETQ
The settings on record: protein: recombinant; tags: N-terminal GST; dsDNA, one strand shown. In a few lines:
as §1

For the next assay, the target named is T11, ELF3 (Homo sapiens, UniProt P78545 1-371).
T11 sequence: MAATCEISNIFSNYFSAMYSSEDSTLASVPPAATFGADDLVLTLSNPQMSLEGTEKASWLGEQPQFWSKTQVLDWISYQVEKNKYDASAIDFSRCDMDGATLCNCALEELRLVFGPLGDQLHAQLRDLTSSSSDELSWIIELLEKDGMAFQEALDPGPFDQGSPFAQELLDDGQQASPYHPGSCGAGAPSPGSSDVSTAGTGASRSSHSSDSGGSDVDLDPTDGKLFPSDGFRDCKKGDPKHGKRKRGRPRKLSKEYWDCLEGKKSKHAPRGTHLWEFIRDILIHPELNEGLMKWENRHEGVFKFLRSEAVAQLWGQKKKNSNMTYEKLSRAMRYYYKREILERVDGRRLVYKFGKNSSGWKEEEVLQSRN
The settings on record: protein: recombinant; tags: N-terminal GST; dsDNA, one strand shown. The method in brief: as §1

The next assay has as its target ETV1 (Homo sapiens, UniProt P50549 1-477). The settings on record: protein: recombinant; tags: N-terminal GST; dsDNA, one strand shown. In a few lines:
as §1

HSF1, sequence (Q00613 whole entry): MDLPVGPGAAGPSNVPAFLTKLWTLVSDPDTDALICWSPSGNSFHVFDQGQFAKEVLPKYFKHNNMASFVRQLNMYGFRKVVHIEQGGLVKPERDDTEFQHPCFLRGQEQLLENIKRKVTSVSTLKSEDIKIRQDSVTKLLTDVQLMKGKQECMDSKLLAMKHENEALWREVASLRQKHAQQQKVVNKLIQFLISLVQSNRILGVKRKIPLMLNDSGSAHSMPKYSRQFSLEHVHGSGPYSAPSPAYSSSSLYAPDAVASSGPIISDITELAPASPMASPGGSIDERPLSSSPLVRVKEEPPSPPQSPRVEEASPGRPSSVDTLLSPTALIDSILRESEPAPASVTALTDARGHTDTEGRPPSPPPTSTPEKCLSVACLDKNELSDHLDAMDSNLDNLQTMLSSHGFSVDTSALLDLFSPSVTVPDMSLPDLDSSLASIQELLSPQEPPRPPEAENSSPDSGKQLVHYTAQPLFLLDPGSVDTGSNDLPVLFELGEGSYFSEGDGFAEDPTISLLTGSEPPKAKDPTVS
ELF4, sequence (Q99607 whole entry): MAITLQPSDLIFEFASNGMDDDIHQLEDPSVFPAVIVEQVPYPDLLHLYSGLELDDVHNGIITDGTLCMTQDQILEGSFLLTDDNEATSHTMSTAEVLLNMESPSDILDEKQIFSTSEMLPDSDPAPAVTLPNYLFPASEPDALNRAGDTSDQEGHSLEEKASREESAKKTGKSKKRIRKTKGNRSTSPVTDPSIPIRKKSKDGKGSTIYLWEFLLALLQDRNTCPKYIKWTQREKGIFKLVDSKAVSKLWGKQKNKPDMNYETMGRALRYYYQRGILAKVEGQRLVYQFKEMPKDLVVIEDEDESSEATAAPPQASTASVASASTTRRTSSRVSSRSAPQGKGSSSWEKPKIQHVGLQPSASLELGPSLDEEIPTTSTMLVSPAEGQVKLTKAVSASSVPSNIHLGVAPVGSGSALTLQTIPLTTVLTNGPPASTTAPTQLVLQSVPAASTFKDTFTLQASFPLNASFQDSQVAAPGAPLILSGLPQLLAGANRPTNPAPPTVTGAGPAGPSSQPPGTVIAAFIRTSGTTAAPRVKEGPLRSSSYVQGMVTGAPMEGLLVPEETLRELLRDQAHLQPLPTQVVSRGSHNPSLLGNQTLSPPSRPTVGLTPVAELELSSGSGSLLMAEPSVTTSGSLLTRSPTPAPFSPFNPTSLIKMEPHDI
ETV5, sequence (P41161 whole entry): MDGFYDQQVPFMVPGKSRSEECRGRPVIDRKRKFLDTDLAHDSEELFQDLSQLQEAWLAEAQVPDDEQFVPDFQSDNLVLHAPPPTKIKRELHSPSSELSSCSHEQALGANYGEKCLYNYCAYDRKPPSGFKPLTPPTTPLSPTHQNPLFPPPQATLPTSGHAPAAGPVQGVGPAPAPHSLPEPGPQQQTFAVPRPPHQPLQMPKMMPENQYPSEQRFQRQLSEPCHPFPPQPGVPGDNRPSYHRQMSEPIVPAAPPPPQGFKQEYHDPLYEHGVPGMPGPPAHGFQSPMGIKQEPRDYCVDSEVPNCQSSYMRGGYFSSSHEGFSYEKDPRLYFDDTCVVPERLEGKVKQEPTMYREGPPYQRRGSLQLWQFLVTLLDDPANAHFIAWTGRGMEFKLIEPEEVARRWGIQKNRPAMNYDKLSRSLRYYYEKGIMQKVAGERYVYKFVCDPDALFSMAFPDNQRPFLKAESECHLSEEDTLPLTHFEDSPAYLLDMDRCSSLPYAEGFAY
SPIB, sequence (Q01892 whole entry): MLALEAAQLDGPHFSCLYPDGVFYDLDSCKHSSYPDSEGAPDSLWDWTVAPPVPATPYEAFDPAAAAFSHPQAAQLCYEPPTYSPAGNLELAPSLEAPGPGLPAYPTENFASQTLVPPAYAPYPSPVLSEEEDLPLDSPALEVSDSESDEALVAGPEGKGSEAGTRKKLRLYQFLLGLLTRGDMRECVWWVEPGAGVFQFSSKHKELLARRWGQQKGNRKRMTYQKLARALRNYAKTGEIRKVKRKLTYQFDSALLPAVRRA
ELF1, sequence (P32519 whole entry): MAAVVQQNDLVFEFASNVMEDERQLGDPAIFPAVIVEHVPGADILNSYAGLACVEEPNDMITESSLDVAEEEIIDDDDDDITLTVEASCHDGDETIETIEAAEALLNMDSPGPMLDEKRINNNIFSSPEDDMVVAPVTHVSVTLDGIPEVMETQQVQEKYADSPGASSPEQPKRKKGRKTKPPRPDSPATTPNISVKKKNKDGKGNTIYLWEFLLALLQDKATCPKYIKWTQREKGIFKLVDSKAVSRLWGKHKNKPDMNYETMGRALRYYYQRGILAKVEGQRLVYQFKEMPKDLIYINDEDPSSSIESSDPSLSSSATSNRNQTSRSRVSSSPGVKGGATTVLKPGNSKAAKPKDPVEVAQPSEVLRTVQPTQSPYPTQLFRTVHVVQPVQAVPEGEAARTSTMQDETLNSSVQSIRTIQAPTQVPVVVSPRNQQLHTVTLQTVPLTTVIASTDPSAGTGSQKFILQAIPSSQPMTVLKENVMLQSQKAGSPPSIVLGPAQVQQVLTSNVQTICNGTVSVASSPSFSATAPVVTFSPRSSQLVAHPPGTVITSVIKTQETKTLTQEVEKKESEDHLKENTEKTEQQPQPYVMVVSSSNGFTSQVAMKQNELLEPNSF
ETV1, sequence (P50549 whole entry): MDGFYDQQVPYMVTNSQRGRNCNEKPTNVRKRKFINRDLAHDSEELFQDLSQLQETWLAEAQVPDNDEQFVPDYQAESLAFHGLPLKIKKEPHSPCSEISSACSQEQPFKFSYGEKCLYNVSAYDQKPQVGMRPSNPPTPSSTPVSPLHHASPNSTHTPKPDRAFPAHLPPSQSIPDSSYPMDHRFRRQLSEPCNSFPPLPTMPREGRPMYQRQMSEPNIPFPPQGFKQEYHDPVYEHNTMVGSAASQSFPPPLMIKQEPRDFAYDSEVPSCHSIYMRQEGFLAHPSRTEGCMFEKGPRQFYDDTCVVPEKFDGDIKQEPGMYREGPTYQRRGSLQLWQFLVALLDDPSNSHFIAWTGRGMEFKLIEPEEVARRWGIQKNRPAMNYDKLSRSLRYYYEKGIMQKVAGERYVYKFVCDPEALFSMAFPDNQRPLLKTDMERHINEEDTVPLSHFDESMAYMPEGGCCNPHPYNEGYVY

Take CAATTG: the binding signal with FLI1 is 1.32 fold enrichment (6-mer frequency, TF over GST control); with ELK1, 1.19 fold enrichment (6-mer frequency, TF over GST control); in the assay with GABPA, 1.26 fold enrichment (6-mer frequency, TF over GST control); in the assay with ERG, 1.14 fold enrichment (6-mer frequency, TF over GST control); with ELF1 it was 1.28 fold enrichment (6-mer frequency, TF over GST control); with EHF, 1.27 fold enrichment (6-mer frequency, TF over GST control). Moreover, the binding signal is 1.25 fold enrichment (6-mer frequency, TF over GST control) with SPI1; 1.16 fold enrichment (6-mer frequency, TF over GST control) with SPIB; 1.23 fold enrichment (6-mer frequency, TF over GST control) in the assay with ELK3; 1.18 fold enrichment (6-mer frequency, TF over GST control) in the assay with FEV; 1.2 fold enrichment (6-mer frequency, TF over GST control) in the assay with ETV5; 1.04 fold enrichment (6-mer frequency, TF over GST control) in the assay with HSF1. The binding signal with SPIC was 1.28 fold enrichment (6-mer frequency, TF over GST control); with ELF4 it was 1.27 fold enrichment (6-mer frequency, TF over GST control); with ELK4, 1.04 fold enrichment (6-mer frequency, TF over GST control); with ETV2 it was 1.16 fold enrichment (6-mer frequency, TF over GST control); with ELF3, 1.32 fold enrichment (6-mer frequency, TF over GST control); in the assay with ETV1 it was 1.17 fold enrichment (6-mer frequency, TF over GST control).

The values above are taken from article PMC7862700, “An all-to-all approach to the identification of sequence-specific readers for epigenetic DNA modifications on cytosine”.
